# In the library only some 10% were active in any assay of this set; here they are far more common.
# GPT2 inhibitor = Primary qHTS assay for inhibitors of Glutamate pyruvate transaminase 2 (GPT2). Recombinant GPT2, coupled pyruvate oxidase/HRP Amplex Red fluorescence. actives 0.25% (n = 100,000). Alanine aminotransferase 2 (Homo sapiens), Q8TD30. AID 1671188, 2021. Potency, µM (top dose mostly 57.7 µM), for the others: at the highest dose activity change, negative = inhibition, actives largely listed as inhibitors; note: nearly all actives have a fitted effect of over 60% in size
#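 GPT2 10ng/uL, a-KG 250uM, L-Ala 2mM, HEPES pH7.5 + 0.0001% Tween; 30 min RT. Then Amplex mix (PO/HRP/ThPP), 30 min RT dark, fluorescence. AOA 50uM used as positive control.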
# 3T3 cytotox = Cytotoxic Profiling in NIH 3T3 Cell Line of Diverse Libraries Using Quantitative High-Throughput Screening; AID 1345082, 2018; NIH 3T3 viability, CellTiter-Glo ATP luminescence, 48-72 h; Potency, µM (series often up to 96.7 µM), without a hit: at the top dose activity change, negative = cytotoxicity, hits mostly inhibitors; actives 4.3% (n = 94,000); note: nearly all actives have a fitted effect of over 55% in size
#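 Cytotoxicity is measured as loss of cellular ATP: NIH 3T3 cells (400/well) are exposed to compound for 48 or 72 hr at 37 °C, then CellTiter-Glo luminescence is imaged after 10 min at room temperature.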
# HEK cytotox = Cytotoxic Profiling in HEK 293 Cell Line of Diverse Libraries Using Quantitative High-Throughput Screening; AID 1345083, 2018; HEK 293 viability, ATP luminescence (CellTiter-Glo), 48-72 h; actives 6.6% (n = 94,000); Potency, µM (titrated, usually from 115 µM), inactives show at the top dose activity change, negative = cytotoxicity, usual class: inhibitors; note: nearly all actives have a fitted effect of over 60% in size
#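 Luminescence from cellular ATP, measured with CellTiter-Glo, indicates HEK 293 viability. Cells plated at 250 cells/well are treated with compound for 48 or 72 hr at 37 degree Celsius before reagent addition.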
# hNpr1 antagonist = Natriuretic polypeptide receptor (hNpr1) antagonism - Primary qHTS; Atrial natriuretic peptide receptor 1 (Homo sapiens), P16066; HEK293 hNpr1 GloSensor cGMP, ANP-stimulated luminescence; Potency, µM (titrated, usually from 46.3 µM), without a hit: at the top dose activity change, negative = inhibition, most hits filed as inhibitors; actives 1.6% (n = 76,000); calls by dose curve; note: nearly all actives have a fitted effect of over 60% in size
# Target sequence (P16066 whole entry, looked up): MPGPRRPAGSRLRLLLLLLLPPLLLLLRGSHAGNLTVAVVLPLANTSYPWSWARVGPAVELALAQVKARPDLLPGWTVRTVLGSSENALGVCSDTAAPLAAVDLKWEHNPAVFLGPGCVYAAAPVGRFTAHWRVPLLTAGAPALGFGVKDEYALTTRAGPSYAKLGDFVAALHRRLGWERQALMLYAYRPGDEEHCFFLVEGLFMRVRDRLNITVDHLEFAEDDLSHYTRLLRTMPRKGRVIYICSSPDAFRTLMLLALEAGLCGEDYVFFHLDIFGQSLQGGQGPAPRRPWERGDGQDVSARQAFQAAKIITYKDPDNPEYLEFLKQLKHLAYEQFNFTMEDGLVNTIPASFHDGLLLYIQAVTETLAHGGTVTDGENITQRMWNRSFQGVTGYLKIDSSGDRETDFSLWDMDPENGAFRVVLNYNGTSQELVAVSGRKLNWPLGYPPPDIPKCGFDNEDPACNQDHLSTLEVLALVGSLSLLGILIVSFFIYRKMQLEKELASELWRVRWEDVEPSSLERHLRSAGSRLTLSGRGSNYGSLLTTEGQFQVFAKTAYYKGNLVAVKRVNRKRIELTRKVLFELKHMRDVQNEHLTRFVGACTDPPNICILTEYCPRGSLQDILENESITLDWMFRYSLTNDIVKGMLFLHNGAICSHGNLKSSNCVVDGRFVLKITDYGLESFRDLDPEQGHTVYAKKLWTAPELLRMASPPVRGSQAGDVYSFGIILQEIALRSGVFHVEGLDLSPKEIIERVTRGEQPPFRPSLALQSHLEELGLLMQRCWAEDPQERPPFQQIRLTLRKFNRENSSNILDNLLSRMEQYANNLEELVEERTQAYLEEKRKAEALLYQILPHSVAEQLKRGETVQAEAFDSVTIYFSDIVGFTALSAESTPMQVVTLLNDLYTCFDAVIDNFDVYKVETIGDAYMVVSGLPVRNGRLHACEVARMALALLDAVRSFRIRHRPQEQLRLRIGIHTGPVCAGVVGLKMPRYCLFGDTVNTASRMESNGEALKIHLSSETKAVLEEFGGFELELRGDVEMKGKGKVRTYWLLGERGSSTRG
#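 HEK293 cells stably expressing human Npr1 and cGMP GloSensor pGS-40F, loaded 2 h with 2% GloSensor reagent, given compound 30 min at room temperature. Luminescence read before and 20 min after 0.1 nM hNppA.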
# Luciferase inh = Firefly luciferase inhibition profiling of diverse chemical library using quantitative high-throughput screening. purified P. pyralis luciferase, luminescence, biochemical. Potency, µM (top dose mostly 115 µM), hits mostly inhibitors. actives 2.5% (n = 76,000). AID 1347043, 2019; note: nearly all actives have a fitted effect of over 65% in size
#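 Cell-free enzyme assay, 10nM P. pyralis luciferase, luciferin and ATP each at 10uM. Inhibition profiled over a 6-point titration, read as luminescence.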
# The depositor's hits bear a star; i = inactive; u = inconclusive; x = no result given; [ ] = another dose, or the depositor's remark. Unless noted, calls come from the whole dose curve; as a rule, active = well fitted curve in the direction sought with a large enough effect; inconclusive = small, poorly fitted or top-dose-only effect, or another doubt; inactive = no such curve, though single readings can be large; an effect the other way counts as inactive or inconclusive. % is set by controls: 0 for no effect and ±100 for the full control effect; potency is the fitted concentration of half-maximal effect.
SMILES,GPT2 inhibitor,3T3 cytotox,HEK cytotox,hNpr1 antagonist,Luciferase inh
O=C1[C@@H]2C[C@@H](CN2Cc2ccc3c(c2)OCO3)Oc2ccccc2N1Cc1ccccn1,i,u,79µM*,-18%[70.6 µM],i
CNC(=O)c1cccn2cncc12,i,-10%[174 µM],2%[230 µM],0%[70.6 µM],i
Cn1c(CNC(=O)C2Cn3cccc3C(=O)N2Cc2ccccc2)nc2ccccc21 (centres undefined),u,32µM*,u,-11%,i
CCc1ccc(N2CC(c3noc(-c4ccccc4)n3)CC2=O)cc1 (centres undefined),1%,u,79µM*,1%,i
Cc1ccc(C(=O)N2CCC(OC3CCN(Cc4ccccc4)CC3)CC2)cc1,i,-19%,-23%,1%,i
O=C1N[C@@H]2CCN(S(=O)(=O)c3ccc(Cl)cc3)[C@@H]2C(=O)N1c1ccc(Oc2ccccc2)cc1,u,-15%,u,-23%,i
O=C1NC(=NC2CCCCC2)C2(CCN(Cc3cccnc3)C2)N1c1cccnc1 (centres undefined),i,40µM*,i,x,x
O=C(NCc1ccccn1)c1ccc(-c2ccc(N3CCCCC3)nc2)cc1,0%,u,22µM*,-26%,u
CN(C)c1ncc2c(n1)C(C)(C(=O)NCc1cccc(F)c1)CCC2 (centres undefined),-3%[88.5 µM],u,u,-2%[70.6 µM],i
O=C1COCC2(CN1Cc1ccccc1)CN(C(=O)C1(c3ccccc3)CC1)C2,-3%[88.5 µM],79µM*,-1%[172 µM],6%[70.6 µM],i
CN1CCCC2(C1)CN(Cc1cccnc1)c1ccc(C(=O)NCC3CCCCC3)cc12 (centres undefined),3%[88.5 µM],35µM*,89µM*,1%[70.6 µM],i
CC(=O)NCCCC(=O)N1C2CCC1CN(c1ccc(C(F)(F)F)cc1)C2,i,u,-29%,x,x
O=C1CCN(CC(O)Cc2ccccc2)c2cc3c(cc2CN1Cc1ccccc1)OCO3 (centres undefined),x,u,40µM*,x,x
Cc1noc(C)c1-c1cc(-c2ccc(CN(C)C)cc2)cn2cncc12,-10%[88.5 µM],28µM*,u,0%[70.6 µM],i
CC(c1ccccc1)N1CCN(c2cccc(CN(C)S(C)(=O)=O)c2)CC1 (centres undefined),x,u,45µM*,x,x
O=C(c1ccccc1F)N1CCCC(C(=O)N2CCC(c3ccccc3)CC2)C1 (centres undefined),i,u,u,x,x
N#Cc1cccc(CN2CC[C@@H]3OCC(=O)N(Cc4c[nH]c5ccccc45)[C@H]3CC2)c1,2%[88.5 µM],u,100µM*,-9%[70.6 µM],i
O=C(NCc1nnc2c(-c3nc(C4CC4)no3)cccn12)c1ccc2ccccc2n1,i,u,u,-7%,i
CCOC(=O)C1=CN(Cc2ccccc2)S(=O)(=O)N=C1C,-6%,u,-24%,-13%,i
O=C(NCc1nc(-c2cccc(F)c2)c(-c2ccccn2)[nH]1)N1CCCC1,-7%,u,50µM*,5%,i
Cc1nn2c(c1-c1ccccc1OCc1ccccc1)N(Cc1ccccc1O)CCC2,-2%[88.5 µM],u,u,u,i
COc1cccc(Nc2cnc3ccc(-c4ccccc4OC)nn23)c1,u,u,79µM*,-3%[70.6 µM],i
O=C(c1cc2ccccc2o1)N1CCC2(CCCN(Cc3ccccc3F)C2)C1 (centres undefined),-16%,u,u,-6%,i
FC(F)(F)c1ccc(CN2CCNc3cc(Nc4cccnc4)ncc3C2)cc1,u,u,32µM*,u,i
Cc1ccccc1CNC(=O)c1ccc(CN2C(=O)NC3(CCOCC3)C2=O)cc1,i,i,-2%,-3%,i
SMILES,GPT2 inhibitor,3T3 cytotox,HEK cytotox,hNpr1 antagonist,Luciferase inh
COc1cccc(C(=O)N2CC(Oc3ccc(-c4noc(-c5ccccc5)n4)cc3)C2)c1,1%,i,3%,2%,i
COc1ccccc1-c1[nH]nc2ncc(-c3cnn(C)c3)nc12,1%[88.5 µM],u,35µM*,3%[70.6 µM],i
COCC(=O)N1CCCC(c2noc(COc3ccccc3F)n2)C1 (centres undefined),-2%,-3%,-11%,7%,i
CN1CC(=O)N2C(Cc3c([nH]c4ccccc34)[C@H]2c2ccc3c(c2)OCO3)C1=O (some centres undefined),3%,x,x,x,x
CN1CCCN(C(=O)c2cccc(-c3ccc(C=C4C(=O)Nc5ccc(Cl)cc54)o3)c2)CC1,i,x,x,x,x
Cc1c(CNC(=O)c2ccc3nc(-c4ccc(F)cc4)cn3c2)cnn1C,-9%,-22%,u,-15%,45µM*
N#Cc1cc([N+](=O)[O-])c2sc(C(N)=O)[n+]([O-])c2c1,13µM*,x,x,x,x
CN(C)CCN(C)[C@@H]1[C@H](O)[C@H](CO)O[C@@H]1CN(Cc1ccc(Cl)cc1)Cc1cccc(Cl)c1,-9%,28µM*,u,u,i
O=C1c2c(nc(COc3ccc(F)cc3F)n2Cc2ccccc2)NCCN1CCOc1ccccc1,-10%,u,45µM*,u,i
COc1ccc(-c2cc(N3CCCC(NC(=O)c4nccc5ccccc45)C3)n[nH]2)cc1 (centres undefined),u,u,u,-19%,u
COCCN(Cc1nccs1)C(=O)c1cnc(-c2ccccn2)[nH]c1=O,i,u,40µM*,3%,i
Cc1nn2c(c1-c1ccccc1C(C)C)N(Cc1ccc(C(=O)O)cc1)CCC2,i,7.1µM*,u,0%[70.6 µM],i
COc1ccc(CN(Cc2ccc(OC)cc2)[C@@H]2CO[C@H](CNC(=O)CC(C)(C)C)[C@H]2O)cc1,-3%,u,71µM*,1%,i
CNC(=O)N1C[C@@H](CN(C)C)[C@H](NS(=O)(=O)c2ccc3c(c2)CCC3)C1,1%,3%,3%,5%,i
COc1ccccc1C(=O)Nc1cc2c(cc1N1CCCC1)n(C)c(=O)n2C,i,x,x,x,x
Clc1cccc(-c2cnc3n2C[C@H](CNCc2ccccc2)OC3)c1,-1%[88.5 µM],79µM*,u,-4%[70.6 µM],i

# Assay outcomes: PubChem, National Center for Advancing Translational Sciences (NCATS)
